PubChem BioAssay (NCATS)
Inconclusive results are not listed. Calls of active or inactive are those of the source. Unless noted, the call rests on the fitted dose curve; in most records, active means well fitted curve in the direction sought with a large enough effect; inconclusive means small, poorly fitted or top-dose-only effect, or another doubt; inactive means no such curve, though single readings can be large; an effect the other way counts as inactive or inconclusive.

Columns and labels:
[1] = Viability counterscreen for antagonist of constitutive androstane receptor (CAR) against the NCATS DSHEA and TCM libraries (AID 1794837);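 further: compound exposure lasted 24 h before viability reading; 0% is about no effect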
Summary of the method: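 Viability was measured by CellTiter-Fluor fluorescence (405/540 nm, 1 hr) in HepG2-CYP2B6-hCAR cells. Cells were co-treated 24 hr with 48 uM CITCO (final), antagonist mode, and test substances.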

[2] = Viability counterscreen for agonist of constitutive androstane receptor (CAR) against the NCATS DSHEA and TCM libraries (AID 1794838); further: 0% is about no effect
Summary of the method: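 Cell viability, from CellTiter-Fluor fluorescence (405/540 nm), was scored after a 24 h, 37C exposure of HepG2 cells carrying CYP2B6 reporter and hCAR to test substances in presence of 0.75 uM PK11195.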

[3] = molecular target: Nuclear receptor subfamily 1 group I member 3 (Homo sapiens) (UniProt Q14994); assay: Primary qHTS for agonist of constitutive androstane receptor (CAR) against the NCATS DSHEA and TCM libraries (AID 1794839); further: potency means the concentration at half of the fitted maximal effect
Sequence of Nuclear receptor subfamily 1 group I member 3 (Homo sapiens) (Q14994 whole entry, looked up): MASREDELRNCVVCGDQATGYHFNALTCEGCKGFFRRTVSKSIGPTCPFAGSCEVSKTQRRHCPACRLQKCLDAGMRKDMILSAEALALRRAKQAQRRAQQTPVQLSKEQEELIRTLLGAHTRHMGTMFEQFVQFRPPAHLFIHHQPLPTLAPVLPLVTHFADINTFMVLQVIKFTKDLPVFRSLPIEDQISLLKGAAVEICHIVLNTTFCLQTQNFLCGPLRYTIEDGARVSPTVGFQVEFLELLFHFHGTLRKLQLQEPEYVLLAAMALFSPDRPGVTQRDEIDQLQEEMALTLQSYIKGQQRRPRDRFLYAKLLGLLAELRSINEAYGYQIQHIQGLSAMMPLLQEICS
Summary of the method: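 Agonist mode in presence of hCAR antagonist PK11195 (0.75 µM final): test substances, 24 h, 37 °C, on HepG2-CYP2B6-hCAR cells. Same-well readouts: fluorescence viability, then ONE-Glo luminescence; CITCO as reference agonist.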

[4] = HepG2 viability counterscreen (readout 2: ATP content) against the NCATS DSHEA and TCM libraries (AID 1794840);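 further: HepG2 cells exposed to substances for about 24 h; 0% is about no effect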
Summary of the method: (§1)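 Readout 1: cellular protease activity, GF-AFC substrate (25 uM final, 30 min, fluorescence 380/510 nm). Readout 2: ATP content by CellTiter-Glo luminescence after 30 min at RT. Both follow ~24 h exposure of HepG2 cells (1,000/well) to substances.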

[5] = HepG2 viability counterscreen (readout 1: protease activity) against the NCATS DSHEA and TCM libraries (AID 1794841);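 further: cells exposed to compounds for about 24 h before the protease read; 0% is about no effect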
Summary of the method: as §1

[6] = molecular target: Cytochrome P450 2D6 (Homo sapiens) (UniProt P10635); assay: qHTS for inhibitors of CYP2D6 against the NCATS DSHEA and TCM libraries (AID 1919972); further: on the % scale 0 is the no-effect control and ±100 the full control effect
Sequence of Cytochrome P450 2D6 (Homo sapiens) (P10635 whole entry, looked up): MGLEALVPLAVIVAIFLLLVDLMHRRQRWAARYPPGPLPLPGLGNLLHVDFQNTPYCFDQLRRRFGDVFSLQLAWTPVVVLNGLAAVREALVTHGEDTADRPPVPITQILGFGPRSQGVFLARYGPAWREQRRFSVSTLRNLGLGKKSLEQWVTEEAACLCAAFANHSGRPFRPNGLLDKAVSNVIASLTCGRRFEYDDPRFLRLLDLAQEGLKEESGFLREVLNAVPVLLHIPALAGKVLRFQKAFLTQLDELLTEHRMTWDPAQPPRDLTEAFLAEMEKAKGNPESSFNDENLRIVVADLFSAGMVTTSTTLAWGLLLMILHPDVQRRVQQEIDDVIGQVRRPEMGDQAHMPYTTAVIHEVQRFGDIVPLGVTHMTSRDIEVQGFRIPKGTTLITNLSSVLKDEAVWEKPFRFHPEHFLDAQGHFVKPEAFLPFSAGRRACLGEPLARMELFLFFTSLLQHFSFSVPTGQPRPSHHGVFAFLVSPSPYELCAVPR
Summary of the method: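 Luminescent P450-Glo read-out of CYP2D6 turnover of a luciferin substrate after NADPH-driven reaction of 30-45 min at room temperature. Compounds were first preincubated 15 min with enzyme at titrated concentrations; quinidine was the intraplate control.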

[7] = molecular target: Cytochrome P450 2C9 (Homo sapiens) (UniProt P11712); assay: qHTS for inhibitors of CYP2C9 against the NCATS DSHEA and TCM libraries (AID 1919973);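 further: luminogenic pro-luciferin CYP2C9 substrate turned into luciferin with NADPH regeneration; on the % scale 0 is the no-effect control and ±100 the full control effect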
Sequence of Cytochrome P450 2C9 (Homo sapiens) (P11712 whole entry, looked up, canonical isoform): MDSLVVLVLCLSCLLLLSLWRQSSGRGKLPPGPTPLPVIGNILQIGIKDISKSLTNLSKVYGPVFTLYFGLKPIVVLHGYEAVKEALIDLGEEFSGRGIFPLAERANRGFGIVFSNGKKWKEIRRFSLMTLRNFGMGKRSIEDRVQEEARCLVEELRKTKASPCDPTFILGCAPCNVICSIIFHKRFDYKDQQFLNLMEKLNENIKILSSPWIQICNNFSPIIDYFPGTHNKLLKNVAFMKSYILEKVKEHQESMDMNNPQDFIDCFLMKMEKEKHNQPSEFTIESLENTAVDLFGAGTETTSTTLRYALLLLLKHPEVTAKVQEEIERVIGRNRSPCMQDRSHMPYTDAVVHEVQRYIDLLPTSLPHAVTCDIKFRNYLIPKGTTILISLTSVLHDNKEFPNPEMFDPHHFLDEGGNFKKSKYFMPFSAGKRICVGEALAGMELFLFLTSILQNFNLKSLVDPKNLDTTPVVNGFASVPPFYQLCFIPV
Summary of the method: (§2)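 Read-out is luminescence after P450-Glo detection (30 min, RT). Before that: 15 min compound–enzyme preincubation, then 30-45 min reaction with 1x NADPH regeneration solution, substrate concentration isoform-specific.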

[8] = KB-3-1 P-gp reporter qHTS against the NCATS DSHEA and TCM libraries (AID 1919975); further: 0% is about no effect
Summary of the method: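 Cell viability by CellTiter-Glo luminescence following ~72 h compound exposure (concentration-response). Uses parental, non-P-gp-overexpressing KB-3-1 line, 500 cells/well in DMEM/10% FBS, attached ~4 h before dosing.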

[9] = qHTS Counterscreen for compound interference against the NCATS DSHEA and TCM libraries (AID 1919978); conditions: firefly luciferase detection reagent interference, luminescence;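 further: compounds preincubated with 1 µM D-luciferin or buffer before detection reagent; % of control where 0% means no effect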
Summary of the method: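 With 1 uM D-luciferin or phosphate buffer only, compounds at final 19.5 nM–39.8 uM were incubated for 15 min at room temperature. Luciferase detection reagent was then added, and luminescence was measured after a further 30 min at room temperature.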

[10] = Dual reporter qHTS for agonist of Pregnane X Receptor (hPXR) against the NCATS DSHEA and TCM libraries: Fluorescence readout (AID 1920058); further: 0% is about no effect
Summary of the method: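 HepG2 hPXR-Luc, 2000 cells/well, 5 h attach; cpds ~24 h, 37 °C/5% CO2; CellTiter-Fluor 1 h; fluor. Ex/Em 405/540 nm = viability.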

[11] = molecular target: Nuclear receptor subfamily 1 group I member 2 (Homo sapiens) (UniProt O75469); assay: Dual reporter qHTS for agonist of Pregnane X Receptor (hPXR) against the NCATS DSHEA and TCM libraries: Luminescence readout (AID 1920059); further: 0% is about no effect
Sequence of Nuclear receptor subfamily 1 group I member 2 (Homo sapiens) (O75469 whole entry, looked up): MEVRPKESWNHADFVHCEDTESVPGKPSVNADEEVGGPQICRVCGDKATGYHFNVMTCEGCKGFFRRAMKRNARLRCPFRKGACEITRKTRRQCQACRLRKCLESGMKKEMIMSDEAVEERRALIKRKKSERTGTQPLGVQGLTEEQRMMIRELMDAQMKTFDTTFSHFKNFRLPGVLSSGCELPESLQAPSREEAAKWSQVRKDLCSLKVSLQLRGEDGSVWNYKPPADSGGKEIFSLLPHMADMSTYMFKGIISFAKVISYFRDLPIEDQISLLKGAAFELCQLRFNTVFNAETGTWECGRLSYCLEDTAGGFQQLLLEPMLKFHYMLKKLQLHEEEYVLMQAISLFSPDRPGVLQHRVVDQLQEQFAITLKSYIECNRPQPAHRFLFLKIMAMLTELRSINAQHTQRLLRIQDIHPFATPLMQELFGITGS
Summary of the method: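 hPXR-LucHepG2 cells in phenol red-free DMEM with 5% charcoal-stripped FBS, 2000 cells/well, attached 5 h, then exposed 24 h at 37C to compounds; rifampicin as positive agonist control (2.8 nM–92 uM). Luciferase luminescence read.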

[12] = molecular target: Nuclear receptor subfamily 1 group I member 2 (Homo sapiens) (UniProt O75469); assay: Dual reporter qHTS for antagonist of Pregnane X Receptor (hPXR) against the NCATS DSHEA and TCM libraries: Luminescence Readout (AID 1920060);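 further: HepG2 cells carrying hPXR luciferase reporter stimulated with rifampicin at 2 µM; 0% is about no effect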
Summary of the method: (§3)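 Antagonist mode: rifampicin 2 uM final co-added with compounds to hPXR-LucHepG2 cells for 24 h at 37C. Viability by CellTiter-Fluor, Ex/Em 405/540 nm, 1 h; reporter by ONE-Glo luminescence.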

[13] = Dual reporter qHTS for antagonist of Pregnane X Receptor (hPXR) against the NCATS DSHEA and TCM libraries: Fluorescence Readout (AID 1920061); further: 0% is about no effect
Summary of the method: as §3

[14] = molecular target: Cytochrome P450 2C19 (Homo sapiens) (UniProt P33261); assay: qHTS for inhibitors of CYP2C19 against the NCATS DSHEA and TCM libraries (AID 1919974);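 further: luminescence from luciferin released by CYP2C19 oxidation of a pro-luciferin substrate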; further: potency means the concentration at half of the fitted maximal effect
Sequence of Cytochrome P450 2C19 (Homo sapiens) (P33261 whole entry, looked up): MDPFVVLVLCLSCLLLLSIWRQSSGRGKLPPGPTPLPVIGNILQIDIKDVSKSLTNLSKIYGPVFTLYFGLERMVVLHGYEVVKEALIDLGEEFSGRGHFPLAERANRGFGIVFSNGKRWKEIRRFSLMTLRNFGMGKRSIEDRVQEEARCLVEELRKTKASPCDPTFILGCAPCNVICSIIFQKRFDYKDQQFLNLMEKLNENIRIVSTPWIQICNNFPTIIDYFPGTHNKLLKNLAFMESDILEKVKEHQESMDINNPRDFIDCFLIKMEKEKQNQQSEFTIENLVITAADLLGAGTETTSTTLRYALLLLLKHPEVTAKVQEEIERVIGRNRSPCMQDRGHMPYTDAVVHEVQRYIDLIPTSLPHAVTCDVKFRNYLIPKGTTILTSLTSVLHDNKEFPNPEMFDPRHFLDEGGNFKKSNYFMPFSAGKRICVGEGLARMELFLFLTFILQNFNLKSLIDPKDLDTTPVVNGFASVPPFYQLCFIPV
Summary of the method: as §2

[15] = NFAT Signaling Pathway (AID 444; active means well fitted curve in either direction with a large enough effect, not every such curve was filed as active;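 further: carbachol stimulus at about its EC50 of 1 µM final; on the % scale 0 is the no-effect control and ±100 the full control effect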); conditions: Jurkat NFAT-bla M1, carbachol, beta-lactamase ratio, 5 h; at 7.69 µM (top of the series) unless noted
Summary of the method: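 Jurkat cells carrying an NFAT-driven β-lactamase reporter and co-transfected muscarinic M1 receptor were treated with compound plus carbachol (1 uM final, an EC50 level) for 5 h at 37 °C. CCF4 loading followed for 1 h at RT; 460/530 nm ratio gave %activity.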

[16] = molecular target: Glucocorticoid receptor (Homo sapiens) (UniProt P04150); assay: GR-GFP Redistribution (AID 450;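 active means compounds whose dose series gives a full or clear partial fitted curve of increased nuclear translocation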; further: potency means the concentration at half of the fitted maximal effect); conditions: U2OS GR-GFP nuclear translocation, laser cytometry, 2 h
Sequence of Glucocorticoid receptor (Homo sapiens) (P04150 whole entry, looked up): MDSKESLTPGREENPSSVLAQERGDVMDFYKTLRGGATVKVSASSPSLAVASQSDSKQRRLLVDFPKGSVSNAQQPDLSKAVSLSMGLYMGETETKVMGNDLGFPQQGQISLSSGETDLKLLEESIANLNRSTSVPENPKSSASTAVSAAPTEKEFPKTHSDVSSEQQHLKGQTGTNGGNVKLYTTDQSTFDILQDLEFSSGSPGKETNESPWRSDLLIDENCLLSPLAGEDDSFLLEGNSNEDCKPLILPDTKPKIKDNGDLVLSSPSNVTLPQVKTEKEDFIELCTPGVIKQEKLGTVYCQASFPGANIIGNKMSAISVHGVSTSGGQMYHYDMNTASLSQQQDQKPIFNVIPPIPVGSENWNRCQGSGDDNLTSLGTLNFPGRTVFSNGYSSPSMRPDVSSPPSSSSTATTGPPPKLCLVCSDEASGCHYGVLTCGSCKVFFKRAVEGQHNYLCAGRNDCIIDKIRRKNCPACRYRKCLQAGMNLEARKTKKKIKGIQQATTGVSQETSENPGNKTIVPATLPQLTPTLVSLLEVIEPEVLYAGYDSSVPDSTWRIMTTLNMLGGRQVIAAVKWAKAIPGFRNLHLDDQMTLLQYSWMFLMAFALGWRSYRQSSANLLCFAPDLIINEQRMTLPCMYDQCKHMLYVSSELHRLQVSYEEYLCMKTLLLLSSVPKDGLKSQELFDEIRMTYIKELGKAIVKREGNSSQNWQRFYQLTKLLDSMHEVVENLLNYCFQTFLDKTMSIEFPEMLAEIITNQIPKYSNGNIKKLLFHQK

[17] = molecular target: Mitogen-activated protein kinase 10 (Mus musculus) (UniProt Q61831); assay: JNK3 AlphaScreen Assay (AID 530; active means well fitted curve in either direction with a large enough effect, not every such curve was filed as active;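 further: kinase came from lysate of stimulated human HepG2 cells; signal reports phosphorylation of biotinylated GST-cJun 1-79 at Ser73 with 10 µM ATP; on the % scale 0 is the no-effect control and ±100 the full control effect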)
Summary of the method: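 Inhibitors reduce antibody binding to phosphorylated biotin-cJun, lowering AlphaScreen luminescence. Lysates from HepG2 cells pre-activated by IL-1beta plus TNF-alpha supplied JNK3; compounds were titrated.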

[18] = molecular target: Ubiquitin carboxyl-terminal hydrolase 1 (Homo sapiens) (UniProt O94782); assay: Inhibitors of USP1/UAF1: Pilot qHTS (AID 504865);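 further: rhodamine fluorescence freed from ubiquitin-rhodamine substrate followed over time; top concentration of the series differs between compounds; on the % scale 0 is the no-effect control and ±100 the full control effect; nearly all actives have a fitted effect of over 35% in size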
Sequence of Ubiquitin carboxyl-terminal hydrolase 1 (Homo sapiens) (O94782 whole entry, looked up): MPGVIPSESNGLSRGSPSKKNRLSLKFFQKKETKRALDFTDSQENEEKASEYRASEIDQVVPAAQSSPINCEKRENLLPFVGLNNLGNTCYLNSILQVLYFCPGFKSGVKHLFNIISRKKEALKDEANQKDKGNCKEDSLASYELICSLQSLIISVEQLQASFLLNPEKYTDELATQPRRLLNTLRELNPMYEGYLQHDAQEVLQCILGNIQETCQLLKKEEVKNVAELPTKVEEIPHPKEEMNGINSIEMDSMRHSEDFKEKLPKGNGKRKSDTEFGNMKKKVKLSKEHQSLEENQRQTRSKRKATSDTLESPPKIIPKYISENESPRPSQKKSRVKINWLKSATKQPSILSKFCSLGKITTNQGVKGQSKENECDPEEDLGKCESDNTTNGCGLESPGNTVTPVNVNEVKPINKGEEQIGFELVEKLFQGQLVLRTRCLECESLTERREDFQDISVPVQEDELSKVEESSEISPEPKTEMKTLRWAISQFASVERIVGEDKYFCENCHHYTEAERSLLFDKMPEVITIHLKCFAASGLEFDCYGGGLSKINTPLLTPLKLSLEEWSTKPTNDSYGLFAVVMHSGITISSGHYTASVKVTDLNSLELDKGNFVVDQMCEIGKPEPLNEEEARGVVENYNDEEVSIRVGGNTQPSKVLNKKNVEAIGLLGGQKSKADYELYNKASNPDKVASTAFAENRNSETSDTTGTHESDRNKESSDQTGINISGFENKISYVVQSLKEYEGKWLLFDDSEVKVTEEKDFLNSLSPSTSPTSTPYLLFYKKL
Summary of the method: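 Deubiquitinase activity followed as kinetic rhodamine fluorescence release from 150 nM Ub-Rho. 1 nM USP1/UAF1 with compound, after 15 min room-temperature preincubation, in HEPES pH 7.8 buffer containing TCEP, EDTA, BSA and Tween-20.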

CC1=CCC(=C(C)C)CC1
inactive: outcome [1] | outcome [2] | Potency [3] | outcome [4] | outcome [5] | Potency [6] | Potency [7] | outcome [8] | max response [9] 2.83% | outcome [10] | Potency [11] | outcome [12] | outcome [13]

CCCCCCCCC[C@@H](O)CC(=O)CCc1ccc(O)c(OC)c1
inactive: outcome [1] | outcome [2] | outcome [4] | outcome [5] | Potency [6] | outcome [8] | max response [9] 2.63% | outcome [10] | outcome [12] | outcome [13]
active: Potency [3] 12.6 µM | Potency [14] 6.31 µM

CC1=CC[C@H](C(C)C)C=C1
inactive: outcome [1] | outcome [2] | Potency [3] | outcome [4] | outcome [5] | Potency [6] | outcome [8] | max response [9] 0.517% | outcome [10] | outcome [12] | outcome [13]
active: Potency [14] 39.8 µM

CCCCCCCC/C=C\CCCCCCCCCCCC(=O)O
inactive: outcome [1] | outcome [2] | Potency [3] | outcome [4] | outcome [5] | Potency [6] | outcome [8] | max response [9] 1.35% | outcome [10] | Potency [11] | outcome [12] | outcome [13]

O=Cc1ccccc1O
inactive: outcome [1] | outcome [2] | Potency [3] | outcome [4] | outcome [5] | Potency [6] | Potency [7] | Potency [14] | outcome [8] | max response [9] 1.96% | outcome [10] | Potency [11] | outcome [12] | outcome [13]

CN1CCN(c2nc(-c3cccnc3)nc3ccccc23)CC1
inactive: activity change, negative = inhibition [15] 11.1% | Potency [16] > 46 µM | Potency [17] | Potency [18]

COc1ccccc1CNc1nc(-c2cccc(NS(C)(=O)=O)c2)nc2ccccc12
inactive: activity change, negative = inhibition [15] -21% | Potency [16] > 46 µM | Potency [17] | Potency [18]

CN(C)c1ccc(-c2cncnc2NCCc2cnc[nH]2)cc1
inactive: activity change, negative = inhibition [15] -15.1% | Potency [16] > 46 µM | Potency [17] | Potency [18]

Cc1ccccc1-c1ccc2ncnc(NCCN3CCOCC3)c2c1
inactive: activity change, negative = inhibition [15] -0.729% | Potency [16] > 46 µM | Potency [17] | Potency [18]

CC(C)=CCC[C@](C)(O[C@@H]1O[C@H](CO)[C@@H](O)[C@H](O)[C@H]1O)[C@H]1CC[C@]2(C)[C@@H]1[C@H](O)C[C@@H]1[C@@]3(C)CC[C@H](O)C(C)(C)[C@@H]3[C@@H](O[C@@H]3O[C@H](CO)[C@@H](O)[C@H](O)[C@H]3O)C[C@]12C
inactive: outcome [1] | outcome [2] | outcome [4] | Potency [6] | Potency [7] | Potency [14] | outcome [8] | max response [9] 2.82% | outcome [10] | Potency [11] | outcome [12] | outcome [13]
